# Source: PubChem BioAssay
# Unmarked numbers belong to inactive results. How the calls were made is not given here.
# Target: Pantothenate synthetase (Mycobacterium tuberculosis (strain ATCC 25618 / H37Rv)) (UniProt P9WIL5)
# Assay: Coupled enzyme confirmation of inhibitors against recombinant Mtb PanC (AID 375);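 further: 0% = full reaction with vehicle and 100% = no enzyme background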
# Conditions: coupled enzyme assay; at 10 µM, hits give high values
# Pantothenate synthetase (Mycobacterium tuberculosis (strain ATCC 25618 / H37Rv)), sequence (P9WIL5 whole entry, looked up): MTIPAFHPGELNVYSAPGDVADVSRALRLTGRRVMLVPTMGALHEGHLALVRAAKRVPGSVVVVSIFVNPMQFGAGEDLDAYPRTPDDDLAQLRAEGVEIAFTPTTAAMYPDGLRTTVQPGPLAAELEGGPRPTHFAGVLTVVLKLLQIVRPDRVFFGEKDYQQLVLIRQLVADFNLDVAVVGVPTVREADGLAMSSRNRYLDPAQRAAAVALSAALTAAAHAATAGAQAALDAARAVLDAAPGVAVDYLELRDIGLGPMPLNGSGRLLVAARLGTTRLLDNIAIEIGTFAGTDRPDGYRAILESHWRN
row,Compound,inhibition [%]
1,COc1ccc(NC(=O)C(C)NS(=O)(=O)c2ccc(NC(C)=O)cc2)cc1Cl (centres undefined),9
2,Cc1cc(C)c2c(=O)[nH]c(=O)n(Cc3ccccc3)c2n1,0
3,CN(C)S(=O)(=O)n1cnc(-c2ccccc2)c1-c1ccccc1,4
4,CCCCOC(=O)c1cccc(NC(=O)CC)c1,0
5,CC(=O)c1cn(CC(=O)NCc2ccc3c(c2)OCO3)c2ccccc12,0
6,Cc1nc(=S)n(-c2ccccc2)[nH]1,0
7,Cc1cccc(NC(=O)c2oc3c(c2C)C(=O)CC(C)(C)C3)n1,9
8,COc1ccc(-c2nn(-c3ccccc3)cc2/C=N/n2cnnc2)cc1OC,9
9,CCC(C(=O)NC(C)CCc1ccco1)n1nc(C)n2c(cc3occc32)c1=O (centres undefined),0
10,Cc1ccc(N2CC(C(=O)Nc3ccc4c(c3)OCO4)CC2=O)cc1 (centres undefined),6
11,O=C(OCC(=O)c1ccc[nH]1)c1ccc(S(=O)(=O)N2CCCCC2)cc1,1
12,CN(C)CCCC1(c2ccc(F)cc2)OCc2cc(C#N)ccc21 (centres undefined),0
13,O=C(NCCN1C(=O)C2C3C=CC(C3)C2C1=O)N1CCCCC1 (centres undefined),0
14,O=C(O)CCNc1ccc2c(c1)OCCO2,0
15,CCc1ccccc1NC(=O)CSc1ncn[nH]1,0
16,CN(C)S(=O)(=O)c1ccc(S(=O)(=O)N(Cc2ccco2)Cc2ccccc2Cl)cc1,3
17,Cc1ccc2c(CNCc3ccco3)cc(=O)oc2c1,0
18,COc1ccc(OC)c(C(=O)CSc2nnc(-c3ccc(OC)c(OC)c3)o2)c1,11
19,Cn1c(-c2ccc(C(C)(C)C)cc2)n[nH]c1=S,0
20,Cc1oc2nc(SCCCC(=O)NCCCO)nc(N)c2c1C,2
21,CC(=O)OCC(=O)[C@@]1(O)CC[C@H]2[C@@H]3CCC4=CC(=O)CC[C@]4(C)[C@H]3C(=O)C[C@@]21C,0
22,CC(NC(=O)COc1ccccc1)C(=O)NC1=NCCS1 (centres undefined),0
23,CCCN1CCC(NC(=O)Nc2ccc(OC)c(OC)c2)CC1,0
24,CC(C)(C)NC(=O)COC(=O)c1ccc(O)cc1,0
25,COc1ccc(Oc2c(C)oc3cc(OC(=O)N4CCOCC4)ccc3c2=O)cc1,3

row,Compound,inhibition [%]
1,COc1cc2c(cc1NC(=O)CSc1nnc(Cc3cccs3)n1C)oc1ccccc12,6
2,CCOc1ccccc1NC(=O)CSc1c(C)n[nH]c1C,5
3,COc1ccccc1NC(=O)CSc1nnc(-c2ccncc2)n1CC1CCCO1 (centres undefined),0
4,Nc1nc(-c2ccc(Cl)cc2)cc(C(F)(F)F)n1,0
5,O=C(NCC(=O)N(Cc1cccs1)C(C(=O)NC1CCCC1)c1ccncc1)c1ccco1 (centres undefined),4
6,O=C(CCN1C(=O)c2ccccc2C1=O)OCN1C(=O)c2ccccc2C1=O,5
7,Cc1c(CCC#N)c(N2CCN(C3CCCCC3)CC2)n2c(nc3ccccc32)c1C#N,3
8,CC1CCN(c2oc(-c3ccccc3F)nc2C#N)CC1,4
9,O=C(COc1ccc2ccccc2c1)N1CCCC1,8
10,O=C(Nc1ccccc1C(=O)N1CCOCC1)c1cccc(S(=O)(=O)N2CCCC2)c1,0
11,CCC1CCCN1Cn1cnc2c([nH]c3ccc(OC)cc32)c1=O (centres undefined),1
12,O=C(CSc1nc2ccccc2nc1SCC(=O)N1CCOCC1)N1CCOCC1,0
13,COc1cc(Br)cc(/C=N/c2ncn[nH]2)c1O,5
14,O=C(NC1CCCC1)C(NS(=O)(=O)c1cccc2nsnc12)c1ccccc1 (centres undefined),7
15,O=C(O)c1cc(-c2ccccc2)nc2ccccc12,3
16,Cc1ccnc(NC(=O)C2CCCN(S(=O)(=O)c3cnc[nH]3)C2)c1 (centres undefined),0
17,COCCCN(C(C)=O)c1nc(-c2ccccc2)cs1,0
18,Cc1cnc(NC(=O)CSc2nnc(COc3c(C)cccc3C)o2)s1,8
19,Cc1ccnc(NS(=O)(=O)c2ccc(NC(=O)Cc3cccs3)cc2)n1,3
20,COCn1c(COc2ccccc2)nc2ccccc21,0
21,CCOC(=O)/C=C1\SCC(=O)N1Cc1nnc(-c2ccccc2Br)o1,0
22,CCCCN(C)C(=O)CS(=O)(=O)Cc1nc(-c2cccc(OC)c2)oc1C,0
23,CCN(CC)S(=O)(=O)c1ccc2c(c1)nc(SCn1nnc3ccccc3c1=O)n2CC,0
24,O=C(Nc1ccccc1N1CCN(C(=O)c2ccc(Cl)cc2)CC1)c1cc2ccccc2o1,3
25,Cc1nc2ccc(S(=O)(=O)NC(C(=O)N3CCCC3)C(C)C)cc2s1 (centres undefined),0

row,Compound,inhibition [%]
1,COC(=O)C(NC(C)=O)(Nc1ccccn1)C(F)(F)F (centres undefined),1
2,O=C(c1ccccc1)N1CCN(Cc2ccccc2Br)CC1,3
3,CCc1cccc2c(=O)c(C(=O)N3CCCCCC3)c[nH]c12,0
4,Cc1ccc2nc3c(cc(C(=O)NCC4CCCO4)n3C)c(=O)n2c1 (centres undefined),0
5,COc1cccc(-c2cc(C(=O)Nc3c(C)nn(Cc4ccccc4)c3C)no2)c1,0
6,CCc1ccc(N2CC34C=CC(O3)C(C(=O)OC)C4C2=O)cc1 (centres undefined),0
7,CCOC(=O)N1CCN(C(=O)CN(c2ccc(C)cc2)S(=O)(=O)c2c(C)noc2C)CC1,0
8,COc1c2ccoc2nc2c(OC)c(OCC(O)C(C)(C)O)ccc12 (centres undefined),0
9,CCN(CCCNC(=O)c1cn(CC)c2ccc(S(=O)(=O)N(C)C)cc2c1=O)c1cccc(C)c1,7
10,CC(C)n1c(NCc2c[nH]c3ccccc23)nc2ccccc21,0
11,CCN1CCN(c2nc3c(c(=O)n(C)c(=O)n3C)n2Cc2cccc3ccccc23)CC1,0
12,c1cncc(C2Nc3ccccc3-c3nc4ccccc4n32)c1 (centres undefined),7
13,COc1ccc(S(=O)(=O)NCCC(=O)NC2CCCCCCC2)cc1,0
14,Cc1c(=O)n(OCc2ccccn2)c2ccccc2[n+]1[O-],0
15,CC(=O)Nc1cccc(NC(=O)C2CCCN2C(=O)Nc2ccc(C)cc2)c1 (centres undefined),0
16,Cc1cc(C)n(CCc2nc(-c3cccs3)cs2)n1,2
17,Cc1cccc(-n2ncc3c(NCc4cccnc4)ncnc32)c1,7
18,COc1ccc(/C(O)=C2/C(=O)C(=O)N(Cc3cccnc3)C2c2ccncc2)cc1F (centres undefined),4
19,CCOc1ccc(C2CC(c3cccc(C)c3)n3ncnc3N2)cc1 (centres undefined),0
20,COc1cccc(-c2nc(CS(=O)CC(=O)NCCCOC(C)C)c(C)o2)c1 (centres undefined),2
21,Cc1ccc(-c2ccc(=O)n(CC(=O)NCCCN3CCCCC3C)n2)cc1 (centres undefined),0
22,COCCn1nnnc1CN1CCC(Cc2ccccc2)CC1,0
23,CC(O)c1cc2c(cc1NC(=O)c1cnn3c1NC(c1ccco1)CC3C(F)(F)F)OCO2 (centres undefined),0
24,Cc1nnc(SCC(=O)N2CCN(S(=O)(=O)c3ccccc3)CC2)[nH]c1=O,0
